Screening data from PubChem BioAssay.
HIF-2a block = blocks HIF-2a reporter activity; 786-0 RCC cells HIF-2a reporter, luciferase luminescence, overnight; inhibition, % at 18.8 µM; hit rate 0.72% among 360,000;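 active = inhibition of the luminescence signal of 40% or more relative to plate controls, in a single-dose primary screen at 18.75 µM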
EBV LMP1 NFkB = inhibitors of Epstein-Barr LMP1-induced NF-kappaB reporter; LMP1-induced NF-kappaB luciferase reporter cells, luminescence; inhibition, % at 12.5 µM; hit rate 0.69% among 350,000; AID 504558; in the data active = inhibition above about 41%;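 also: 0% = neutral control wells and 100% = reference inhibitor control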
CF NFkB block = inhibitors of cystic fibrosis induced NF-kB | KKLEB NF-kB-GFP reporter, PAF-induced, GFP fluorescence overnight | hit rate 0.86% among 360,000 | inhibition, % at 5 µM;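 active = at least 50% inhibition at 5 µM, scaled per plate between neutral and stimulator controls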;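 also: PAF is a Pseudomonas aeruginosa culture filtrate used as stimulus; plate controls were PAF-stimulated DMSO wells for no effect and unstimulated DMSO wells for full effect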
Peg3 promoter = reduces Peg3 promoter-driven luciferase expression in HeLa | inhibition, % at 20 µM | HeLa PEG-Prom luciferase reporter, luminescence, overnight | hit rate 1.7% among 360,000 | AID 588405;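 active = inhibition of at least 50% at 20 µM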
KKLEB tox = counter-screen for CF NF-kB inhibitors: cytotoxicity; activity change (cytotoxicity), % at 5 µM; KKLEB CF airway cells viability, ATPlite luminescence, overnight; stronger effect = lower value; cells stimulated with P. aeruginosa culture filtrate; hit rate 0.36% among 360,000;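 active = corrected activity change at or below -50% at 5 µM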
MITF TRPM1 inh = MITF TRPM1 promoter inhibition in SK-MEL-5 cells; SK-MEL-5 TRPM1 promoter luciferase, 24 h; inhibition, % at 12.5 µM; hit rate 0.83% among 330,000; AID 488899;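 active = mean inhibition across replicates of 60% or more, whatever share of single replicates reaches that level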
An asterisk follows results filed as active; ? = inconclusive; nt = no result given. Rows were chosen to be rich in hits. Some 3% of all compounds tested hit in one or more screens of this group.

SMILES	HIF-2a block	EBV LMP1 NFkB	CF NFkB block	Peg3 promoter	KKLEB tox	MITF TRPM1 inh
CC1=C(CC(=O)c2ccc(Cl)cc2)C(=O)c2ccccc2C1=O	-144.4	-23.0	64.9*	-259.1	-31.4	27.1
CCCNC(=O)c1cc(C2CCCCN2S(=O)(=O)c2ccccc2)on1 (stereo not drawn)	-5.0	nt	-2.4	-7.9	-0.4	nt
Nc1ccc2c(c1)-c1ccc(F)cc1C2=O	-20.9	7.5	-32.4	-33.9	-0.3	-5.2
CCOC(=O)CSc1nc(N)c(C#N)c(-c2ccc(OCC)cc2)c1C#N	8.4	-13.3	15.1	12.0	-2.1	1.5
Cc1ccc(/C=C2/C(=O)ON=C2c2ccccc2)o1	68.4*	-14.0	11.3	50.1*	-1.8	71.5*
O=C(OCc1ccccc1)N1Cc2ccnnc2CC1c1ccccc1Br (stereo not drawn)	12.6	nt	-21.6	8.8	3.0	nt
COc1ccc(-n2cc(C(=O)c3ccccc3O)cn2)cc1	-72.3	49.9*	0.9	-32.8	-10.4	-8.6
O=C(CN1CCCCC1)NC(=O)NC1CCCC1	-21.9	-5.9	4.0	-24.1	7.5	-12.7
O=C(Nc1ccccc1-c1ccccc1)c1ccc(Cl)c([N+](=O)[O-])c1	25.1	0.3	-9.5	94.0*	0.4	9.9
O=C(Nc1ccc(Nc2ccccc2)cc1)c1ccc(Cl)c([N+](=O)[O-])c1	1.5	13.3	-17.2	-27.4	10.0	3.4
CN1CCN(c2ccc(S(=O)(=O)N3CCCCC3)cc2NC(=O)/C=C/c2ccc(OC(F)F)cc2)CC1	10.5	0.2	16.7	75.9*	-10.1	-2.0
c1ccc2sc(Sc3ncnc4sccc34)nc2c1	-40.8	6.7	72.0*	-56.0	-43.8	-5.6
Cc1cc(C)c2nc3nc(C)c(C)cc3c(N)c2c1	-9.9	-29.3	-115.3	65.6*	-2.8	41.0
COc1cc(CNC(=O)Nc2nc(C(N)Cc3ccc(C(F)(F)F)cc3)cs2)cc(OC)c1OC (stereo not drawn)	14.8	nt	11.3	97.8*	-3.6	nt
COc1ccc(/C=N/NC(=O)COc2ccccc2-c2ccccc2)cc1	21.9	74.1*	29.6	19.5	-24.7	30.8
Cc1cnc2nc(-c3ccccc3)ccc2c1	-206.5	nt	-44.6	-177.4	-1.9	nt
COC(=O)C[C@H]1C=C[C@H](NC(=O)Nc2ccccc2F)[C@@H](CO)O1	12.4	nt	nt	nt	nt	nt
CCCCOC(=O)C1=C(C)N(C)C(=O)NC1c1cc2c(cc1Br)OCO2 (stereo not drawn)	21.9	-8.6	6.7	9.1	-7.1	nt
Cc1ccc(C(O)c2ncc(-c3ccc(F)cc3)[nH]2)c(C)c1 (stereo not drawn)	11.1	nt	0.7	15.1	8.9	nt
COc1ccc2nc(/N=C\N(C)C)sc2c1	-73.2	-21.1	2.8	-54.8	-0.1	-30.2
CC(=O)Nc1ccc(C(=O)N2CCOCC2c2cc(C(=O)NCc3ccccc3)no2)cc1 (stereo not drawn)	4.9	nt	-1.1	7.0	-3.6	nt
Cc1nc(-c2cccc(NC(=O)c3ccc(Cl)c(S(=O)(=O)N4CCCC4)c3)c2)cs1	-37.5	4.2	-6.0	55.0*	-6.0	nt
CCN(C(=O)COC(=O)CCCOc1ccc(Cl)cc1C)c1c(N)n(Cc2ccccc2)c(=O)[nH]c1=O	3.6	6.2	18.4	18.0	-9.0	12.1
COc1ccc(C(C(=O)NC2CCCCC2)N(C(=O)CCl)c2cccc(Cl)c2)cc1 (stereo not drawn)	36.1	-1.3	99.8*	102.1*	-76.3*	88.0*
NC1=NC(=O)/C(=C/c2cc(Br)c(O)c(Br)c2)S1	10.3	6.4	-13.3	9.1	-9.4	-1.4
SMILES	HIF-2a block	EBV LMP1 NFkB	CF NFkB block	Peg3 promoter	KKLEB tox	MITF TRPM1 inh
Cc1cc(C)c2nc(NNC(=O)c3ccc(S(=O)(=O)N4CCc5ccccc5C4)cc3)sc2c1	1.8	?	13.3	75.0*	-21.2	77.7*
CC1CCC(C(C)C)C(OCC(O)CNC(C)c2ccccc2)C1 (stereo not drawn)	1.6	3.3	12.4	105.8*	-33.0	55.2
COc1cccc(C(NC(C)=O)c2nc(-c3ccc(OC)nc3)cs2)c1 (stereo not drawn)	1.7	nt	10.8	10.7	-29.3	nt
CC(C)N1CCc2c(sc(NC(=O)c3ccc4ccccc4c3)c2C(N)=O)C1	-114.1	7.9	-57.3	12.8	-19.2	-51.2
CC1(C)OC2CC3C4CCC5=CC(=O)CCC5(C)C4(F)C(O)CC3(C)C2(C(=O)CO)O1 (stereo not drawn)	12.9	1.6	96.4*	-16.6	3.4	-4.9
CC(C)OCCCNC(=O)C1CCC(CNS(=O)(=O)c2ccccc2)CC1 (stereo not drawn)	2.8	66.9*	1.3	12.0	7.6	-7.3
CCCCCCN1CCN(C2CN(Cc3ccc([N+](=O)[O-])cc3)S(=O)(=O)C2)CC1 (stereo not drawn)	1.9	-1.8	1.3	10.1	10.2	nt
CCCCC[n+]1ccn(C2=C([O-])c3ccccc3C(=O)/C2=N\S(=O)(=O)c2ccc(Br)cc2)c1	11.9	2.6	30.4	15.4	7.2	85.0*
O=C(/C=C/c1ccco1)Nc1ccccn1	-109.2	3.2	29.1	-104.8	-16.2	-7.6
Cc1cc(N)n2ncc(-c3ccccc3)c2n1	-268.5	-39.1	7.6	-277.6	-4.4	-67.0
COc1ccc(Nc2ncc(C(=O)N3CCN(c4ccc(F)cc4)CC3)c3ccccc23)cc1	6.6	4.8	24.3	59.5*	-20.3	9.5
COc1ccc(C(=O)N/C(=C/c2cccs2)C(=O)N2CCN(C)CC2)cc1	5.1	-0.1	-10.9	9.1	4.9	nt
O=C(NCCO)c1cccc(-c2cnc3cccnn23)c1	-3.1	nt	12.9	-25.3	-5.9	nt
O=C(O)CCC(=O)N1CCN(S(=O)(=O)c2ccc3ccccc3c2)CC1	6.8	-5.9	-3.4	12.8	2.6	-5.1
CCCC[n+]1ccn(C2=C([O-])c3ccccc3C(=O)/C2=N\S(=O)(=O)c2ccccc2)c1	-4.6	2.6	13.3	20.0	1.1	96.0*
O=C1/C(=C\c2ccc(Cl)cc2)CCC1CNc1ccc(Cl)cc1 (stereo not drawn)	-0.3	-0.6	-29.6	89.2*	30.1	22.2
c1ccc(CNc2nc(NCc3cccs3)nc3ccsc23)cc1	-8.0	nt	-0.3	11.0	-20.2	nt
Cn1c(N)c(C(=O)COC(=O)c2cc(S(=O)(=O)N3CCOCC3)ccc2F)c(=O)n(C)c1=O	-14.6	0.2	-8.2	88.9*	-10.4	82.2*
Cn1ncc([N+](=O)[O-])c1C(=O)NC1CCCCCC1	10.4	-2.8	-32.6	23.3	24.0	11.4
COC(=O)Cc1ccc(OC2(C)CCN(Cc3ccc(-c4ccccn4)cc3)C2)cc1 (stereo not drawn)	-16.7	nt	-16.8	-7.4	-3.6	nt
CC1CCCN(C(=O)COC(=O)c2n[nH]c3ccccc23)C1 (stereo not drawn)	-199.3	60.9*	-3.7	-179.6	4.2	-76.0
